JMJD2A Tudor = JMJD2A Tudor domain (human) inhibition; Potency, µM (doses to about 114 µM), without a hit: at the top dose activity change, negative = inhibition, usual class: inhibitors; 390,000 compounds, 4.4% hits; AID 504339; AlphaScreen JMJD2A-Tudor / H3K4me3 peptide binding; further: potency means the concentration at half of the fitted maximal effect; on the % scale 0 is the no-effect control and ±100 the full control effect; nearly all actives have a fitted effect of over 50% in size
BAZ2B inh = blocks human BAZ2B; Potency, µM (doses to about 114 µM), for the others: at the top dose activity change, negative = inhibition, usual class: inhibitors; AlphaScreen BAZ2B-H3K14Ac peptide displacement; AID 504333; Q9UIF8; 360,000 compounds, 4.4% hits; further: potency means the concentration at half of the fitted maximal effect; on the % scale 0 is the no-effect control and ±100 the full control effect; nearly all actives have a fitted effect of over 60% in size
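Compounds, titrated to a top concentration of 110 uM, were incubated 30 min at room temperature with preformed BAZ2B/acetyl-K14 H3 peptide complex (50 nM each). Proximity signal was measured by AlphaScreen after 20 min with beads.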
CtBP-E1A inh = blocks the CtBP interaction with E1A; activity change, % (no concentration beside the values); 340,000 compounds, 0.49% hits; AlphaScreen GST-E1A/His-CtBP binding, 1536-well; hits give low values; AID 651724; in the data active means activity change below about -65%; inconclusive means mostly about -30% to -63%; further: on the % scale 0 is the no-effect control and ±100 the full control effect
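In 5 uL wells, 23 nL compound meets equimolar GST-E1A and His-CtBP (5X stock 125 nM each) for 2 h, 37 °C. Beads (5X, 50 ug/mL) then 1 h, 37 °C, dark.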
Six1-Eya2 inh = inhibitors of human Six1/Eya2 interaction | AlphaScreen GST-Six1/His-Eya2 binding, biochemical; hits give low values | activity change, % (test concentration not listed) | 360,000 compounds, 0.56% hits; in the data active means activity change below about -65%; inconclusive means mostly about -30% to -63%; further: on the % scale 0 is the no-effect control and ±100 the full control effect
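GST-Six1 + His-Eya2 (5X stock: 250/500 nM); Tris pH 8.0, 300 mM NaCl, 0.05% BSA, 0.02% Tween 20; GSH donor/Ni acceptor beads; 1 h 37 °C dark; AlphaScreen readout.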
HP1b binding inh = inhibitors of HP1-beta chromodomain binding to methylated histone tails. P83916. AlphaScreen HP1-beta / biotin-H3K9me3 peptide binding. Potency, µM (titrated, usually from 114 µM), for inactives: at the top dose activity change, negative = inhibition, hits mostly inhibitors. 390,000 compounds, 0.56% hits; further: potency means the concentration at half of the fitted maximal effect; nearly all actives have a fitted effect of over 70% in size
Target sequence (P83916 whole entry, looked up): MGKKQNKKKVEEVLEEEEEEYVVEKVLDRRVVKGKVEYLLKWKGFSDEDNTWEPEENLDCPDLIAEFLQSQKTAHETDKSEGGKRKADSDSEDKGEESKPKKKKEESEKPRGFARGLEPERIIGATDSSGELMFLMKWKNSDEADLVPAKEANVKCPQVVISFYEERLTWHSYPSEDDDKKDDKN
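AlphaScreen: HP1-beta (50 nM) preformed 30 min with biotin-H3(1-18)K9me3 peptide (50 nM) in PBS pH 7.4, 0.01% Tween-20. Compound added for 30 min at RT, then streptavidin donor/nickel chelate acceptor beads (10 ug/mL) for 30 min.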
G9a inh = G9a (human) methyltransferase inhibition | Q96KQ7 | G9a H3K9 monomethylation, AlphaScreen, 2 h | Potency, µM (doses to about 102 µM), for the others: top-dose activity, negative = inhibition, usual class: inhibitors | 350,000 compounds, 8.8% hits; further: potency means the concentration at half of the fitted maximal effect; on the % scale 0 is the no-effect control and ±100 the full control effect; nearly all actives have a fitted effect of over 75% in size
Target sequence (Q96KQ7 913-1193 limits assumed): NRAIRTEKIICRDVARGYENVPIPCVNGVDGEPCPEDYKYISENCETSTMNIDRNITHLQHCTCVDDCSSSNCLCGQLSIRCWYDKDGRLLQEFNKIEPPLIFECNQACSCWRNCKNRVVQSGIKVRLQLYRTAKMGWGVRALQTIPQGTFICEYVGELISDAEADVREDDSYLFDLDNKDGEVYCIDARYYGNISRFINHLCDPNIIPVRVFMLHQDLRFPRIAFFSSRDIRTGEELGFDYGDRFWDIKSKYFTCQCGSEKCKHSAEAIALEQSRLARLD
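Compounds were preincubated with 20 nM G9a for 15 min, after which biotinylated H3K9 peptide (500 nM) and SAM (20 uM) started a 2 h room-temperature reaction. Monomethylated product was quantified by antibody-based AlphaScreen chemiluminescence.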
* hit, by the source's call; ? = inconclusive; . = not tested or not shown; ! = repeats disagree; [ ] = remark or other dose. Most compounds without a hit are left out; they make up all but 10% or so of the library. Unless noted, the call rests on the fitted dose curve; in most records, active means well fitted inhibition curve with a large enough effect; inconclusive means small, poorly fitted or top-dose-only effect; inactive means no such curve, though single readings can be large or run the other way.

SMILES	JMJD2A Tudor	BAZ2B inh	CtBP-E1A inh	Six1-Eya2 inh	HP1b binding inh	G9a inh
C=CCc1ccccc1OCC(O)CNC (centres undefined)	-14%	1%	4	1	29%	50µM*
Cc1ccc(CNC(=O)c2ccc(N3CCC4(CC3)CC(c3ccccc3)=NO4)c([N+](=O)[O-])c2)cc1	-35%	-31%	-17	-23	?	71µM*
COC(=O)c1cc(=O)n(Cc2ccc3c(c2)OCO3)c(=Nc2ccccc2)s1	?	?	6	-1	-17%	?
Cc1nc2ccccn2c1C(=O)N/N=C/c1ccc([N+](=O)[O-])o1	40µM*	45µM*	.	?	?	50µM*
CCOc1ccc(CNC(=O)c2ccc(NC(=O)N3CCCCc4ccccc43)cc2)cc1OC	3%	0%	.	.	21%	7%[59 µM]
COc1ccc(C)cc1NC(=O)CN1CCN(S(=O)(=O)c2ccc(Cl)cc2)CC1	-6%	9%	0	-2	16%	14µM*
CCOC(=O)C1CCN(C(=O)Cn2c(-c3cccs3)cc3cc(Cl)ccc32)CC1	-2%	1%	.	.	33%	3%[59 µM]
CCc1ccc2c(c1)c(=O)c(S(=O)(=O)c1ccccc1)cn2CC(=O)Nc1cc(C)ccc1C	-7%	-6%	.	.	50%	0%[59 µM]
Cc1cccc(NC(=O)c2cc(S(=O)(=O)N3CCc4ccccc43)ccc2F)c1C	-13%	7%	.	.	5%	0%[59 µM]
COc1cc2[nH]c(=O)n(C3CCCCC3)c(=O)c2cc1OC	-22%	7%	0	2	27%	27%[12.7 µM]
CCc1ccccc1NC(=O)C1CCN(S(=O)(=O)c2cn(C)cn2)CC1	2%	-10%	.	.	25%	3%[12.7 µM]
CCCCn1cnc2cc(NCc3ccncc3)ccc21	?	-11%	6	0	8%	?
CCOc1ccc(CNC(=O)CCn2nc(C)c3c(C)n(-c4ccccc4)nc3c2=O)cc1	-14%	21%	.	.	72%	13%[59 µM]
COc1ccc(C(=O)Nc2ccc(N3CCOCC3)cc2)cc1S(=O)(=O)N1CCCC1	-15%	-4%	5	3	8%	50µM*
CC(=O)Oc1ccc2c(c1)O/C(=C\c1ccncc1)C2=O	-14%	3%	-1	5	52%	.
O=C(O)[C@@H]1C[C@@H](C(=O)O)N1	.	.	.	.	.	24µM*!
O=C(CCN1CCOCC1)NNC(=S)NC(=O)c1ccccc1	18µM*	.	-12	-3	28%	11µM*
CCC(C)NC(=O)CSc1nc2n[nH]c(C)c2c(=N)n1-c1ccc(C)c(Cl)c1 (centres undefined)	-14%	-26%	.	.	-5%	-24%[59 µM]
Cc1ccc(C2C=C(c3ccccc3)Nc3nc(NS(=O)(=O)c4ccccc4)nn32)cc1 (centres undefined)	-8%	2%	.	.	48%	14µM*
CN1CCN(C(=O)CCN2C(=O)/C(=C/c3cccc(Br)c3)SC2=S)CC1	-21%	-38%	17	5	-2%	25µM*
CC(C)CSc1oc(-c2ccco2)nc1S(=O)(=O)c1ccc(Br)cc1	17%	-1%	.	.	46%	10%[59 µM]
CCn1c(SCC(=O)N/N=C\c2ccccc2OCC(=O)O)nnc1-c1ccc(Cl)cc1	1%	-9%	9	-5	33%	?
NCCCCC(=O)O	-9%	5%	8	2	18%	-18%[59 µM]
COc1ccccc1C(C)Nc1ccc(S(=O)(=O)N2CCN(C)CC2)cc1[N+](=O)[O-] (centres undefined)	35µM*	40µM*	.	?	?	?
CCOc1ccc(NC(=O)CSc2nnc(-c3ccc(OCC)cc3)o2)cc1	-13%	2%	.	.	44%	-26%[59 µM]
SMILES	JMJD2A Tudor	BAZ2B inh	CtBP-E1A inh	Six1-Eya2 inh	HP1b binding inh	G9a inh
O=C(CSc1nnc(-c2ccccc2Br)o1)N1CCOCC1	-8%	6%	0	3	8%	16%
CC1=C(c2ccc(Cl)cc2)S(=O)(=O)N=C1N1CCN(c2cccc(C)c2)C(C)C1 (centres undefined)	-21%	-7%	.	.	24%	-53%[59 µM]
COc1cc(C2Nc3ccccc3C(=O)N2Cc2ccco2)ccc1O (centres undefined)	-8%[57.1 µM]	.	.	.	18%[57 µM]	.
C#CCOCCOCCOCCNc1nc(N2CCN(C(=O)[C@H]([C@@H](C)CC)n3cc(CCCN=C(N)N)nn3)CC2)nc(N2CCN(C(=O)[C@H](CCCCN)n3cc(CCCC)nn3)CC2)n1	-31%	-38%	.	-7	17%	?
CCOc1cc(C2c3c(oc4ccccc4c3=O)C(=O)N2Cc2ccccc2Cl)ccc1O (centres undefined)	-8%	-9%	.	.	25%	-1%[59 µM]
Cc1ccc2nc(Cl)c(C3CC(c4cccs4)=NN3C(=O)CCCC(=O)O)cc2c1 (centres undefined)	?	4%	7	1	41%	1%[59 µM]
CC(C)N(C(=O)CSc1nnc(C2CC2)n1C1CC1)c1ccccc1	-11%	-8%	-1	5	13%	50µM*
Cc1ccc2ccc(C(Nc3ccccc3)c3ccc(F)cc3)c(O)c2n1 (centres undefined)	.	.	-19	-11	.	.
CCOc1ccc(-c2cc(NC(=O)c3cccc(Cl)c3)c(C(=O)OC)s2)cc1	-4%	0%	.	.	62%	20%[59 µM]
CC(C)OC(=O)CC1C(=O)NCCN1C(=S)NC(=O)c1ccc(F)cc1 (centres undefined)	-14%	-20%	-4	-5	41%	40µM*
Nc1n[nH]c(=S)n1/N=C1/C(=O)Nc2ccccc21	2.5µM*	-25%	.	?	16µM*	1µM*
Cc1ccc(-c2n[nH]c(=S)n2Cc2ccccc2)cc1	40µM*	-27%	4	-4	11%	1.6µM*
CC(=O)Nc1cccc(-c2csc(Nc3ncccn3)n2)c1	.	-12%	.	.	.	16µM*
Cc1ccccc1NC(=O)Cn1cnc2c(oc3nc4c(cc32)CCCC4)c1=O	-11%	?	-12	-6	33%	?
CCc1cccc(C)c1NC(=O)c1cn2c3c(ccc(Cl)c3c1=O)OC(C)C2 (centres undefined)	-15%	-3%	.	.	23%	-45%[59 µM]
CC(=O)C1=C(C)NC(SCC(=O)c2ccc(F)cc2)=C(C#N)C1CC(C)C (centres undefined)	13µM*	-29%	3	14	26%	3.5µM*
O=C1C2C=CC=CC2=NC(=S)N1CCN1CCC(=C(c2ccc(F)cc2)c2ccc(F)cc2)CC1 (centres undefined)	.	.	.	.	.	0%[59 µM]
Cc1nc(SC(C)C(=O)c2c(N)n(C)c(=O)n(C)c2=O)c2c(C)c(C)sc2n1 (centres undefined)	?	-10%	-4	-8	12%	7.1µM*
CC(CCc1ccco1)NC(=O)c1cc2c(-c3ccccc3F)nn(C)c2s1 (centres undefined)	-21%	-2%	-23	?	8%	89µM*
Cc1ccc(-n2ncc3c(N4CCCCC4)ncnc32)cc1	17%	72%	.	.	63%	7%[59 µM]
O=C(/C=C/c1ccccc1)Oc1ccccc1C(=S)N1CCOCC1	-30%	-30%	-8	24	-2%	50µM*
